Measurements from the supplement of paper PMC10849652.
About 7,900 targets were measured; listed, in parts, are those with a hit and a random draw of the rest. About 0.6% of all pairs of compound and target were hits.

Columns and labels:
Assay in all cases: log2 fold change, soluble protein after heating vs DMSO (PISA); higher = thermal stabilisation; K562 cells, 10 uM, 30 min; active = over 0.2 and 3.5 SD of the protein, either way, in both replicates (recomputed)
[1] = compound: NC(=O)Nc1cc(-c2cccc(F)c2)sc1C(=O)N[C@H]1CCCNC1
In short: (§1)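 K562 cells (2×10^6 cells/mL) were treated with 10 μM compound for 30 min, and aliquots were heated for 3 min over 48°C-58°C. Pooled aliquots were extracted in PBS with 0.5% NP-40 at 4°C, and the supernatant after 21,000xg for 90 min was measured by TMTpro 16plex LC-MS/MS with channel sums equalised. Reported thermal stability, relative to control samples and from duplicates, is a log2 fold change.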

[2] = compound: NC(=O)c1cnc(N[C@@H]2CCCC[C@@H]2N)nc1Nc1cccc(-n2nccn2)c1
In short: as §1

[3] = compound: NC1(c2ccc(-c3nc4ccn5c(=O)[nH]nc5c4cc3-c3ccccc3)cc2)CCC1
In short: as §1

[4] = compound: NCC(=O)Nc1ccc(-n2nc(C(F)(F)F)cc2-c2ccc3c(ccc4ccccc43)c2)cc1
In short: as §1

entinostat = compound: Nc1ccccc1NC(=O)c1ccc(CNC(=O)OCc2cccnc2)cc1 [entinostat]
In short: as §1

vorinostat = compound: O=C(CCCCCCC(=O)Nc1ccccc1)NO [vorinostat]
In short: as §1

citarinostat = compound: O=C(CCCCCCNC(=O)c1cnc(N(c2ccccc2)c2ccccc2Cl)nc1)NO [citarinostat]
In short: as §1

silmitasertib = compound: O=C(O)c1ccc2c(c1)nc(Nc1cccc(Cl)c1)c1ccncc12 [silmitasertib]
In short: as §1

[5] = compound: O=C1NC(=O)C(c2cnc3ccccn23)=C1c1cn2c3c(cc(F)cc13)CN(C(=O)N1CCCCC1)CC2
In short: as §1

[6] = compound: c1cc(OCCN2CCCCC2)cc(-c2n[nH]c3ccc(-c4nnc[nH]4)cc23)c1
In short: as §1

entospletinib = compound: c1cn2cc(-c3ccc4cn[nH]c4c3)nc(Nc3ccc(N4CCOCC4)cc3)c2n1 [entospletinib]
In short: as §1

Measured: log2 fold change

MFN2 (UniProt O95140)
inactive: [1] -0.081 | [2] -0.088 | [3] -0.104 | [4] -0.168 | entinostat 0.014 | vorinostat -0.019 | citarinostat -0.021 | silmitasertib -0.024 | [5] -0.019 | [6] -0.008 | entospletinib -0.004

MFSD5 isoform 2 (UniProt Q6N075)
Sequence of UniProt Q6N075 (Q6N075 whole entry, looked up): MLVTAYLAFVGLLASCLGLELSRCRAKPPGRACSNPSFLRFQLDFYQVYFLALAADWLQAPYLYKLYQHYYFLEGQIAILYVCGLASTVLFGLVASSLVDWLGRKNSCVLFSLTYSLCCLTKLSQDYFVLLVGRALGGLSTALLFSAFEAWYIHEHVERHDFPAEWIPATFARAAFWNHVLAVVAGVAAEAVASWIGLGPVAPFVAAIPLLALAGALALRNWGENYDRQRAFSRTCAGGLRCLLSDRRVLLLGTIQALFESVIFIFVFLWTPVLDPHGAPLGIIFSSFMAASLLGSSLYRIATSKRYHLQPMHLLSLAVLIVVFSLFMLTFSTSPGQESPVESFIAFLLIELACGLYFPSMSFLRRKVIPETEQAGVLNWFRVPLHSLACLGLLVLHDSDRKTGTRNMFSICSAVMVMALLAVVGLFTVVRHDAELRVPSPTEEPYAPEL
inactive: [1] -0.037 | [2] 0.035 | [3] -0.137 | [4] -0.089 | entinostat -0.099 | vorinostat -0.093 | citarinostat -0.009 | silmitasertib -0.033 | [5] -0.193 | [6] -0.049 | entospletinib -0.005

LMNB1 (UniProt P20700)
Sequence of UniProt P20700 (P20700 whole entry, looked up): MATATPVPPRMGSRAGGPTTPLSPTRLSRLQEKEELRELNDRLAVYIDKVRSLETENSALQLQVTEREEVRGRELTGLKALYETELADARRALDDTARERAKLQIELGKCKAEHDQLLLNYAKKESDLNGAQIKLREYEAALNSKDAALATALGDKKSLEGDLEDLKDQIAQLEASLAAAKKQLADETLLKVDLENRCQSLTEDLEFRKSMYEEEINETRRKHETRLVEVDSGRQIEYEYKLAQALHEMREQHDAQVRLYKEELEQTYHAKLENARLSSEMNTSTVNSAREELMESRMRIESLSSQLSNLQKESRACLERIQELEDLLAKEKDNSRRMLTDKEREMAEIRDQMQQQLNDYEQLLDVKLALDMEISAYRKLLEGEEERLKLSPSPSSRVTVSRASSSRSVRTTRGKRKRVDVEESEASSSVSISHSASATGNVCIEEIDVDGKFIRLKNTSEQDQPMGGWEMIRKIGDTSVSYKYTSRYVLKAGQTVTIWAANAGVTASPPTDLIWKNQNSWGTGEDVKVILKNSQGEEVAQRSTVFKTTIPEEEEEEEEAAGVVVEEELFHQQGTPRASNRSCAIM
inactive: [1] 0.094 | [2] -0.073 | [3] 0.078 | [4] -0.018 | entinostat 0.024 | vorinostat -0.029 | citarinostat 0.033 | silmitasertib 0.097 | [5] -0.105 | [6] -0.072 | entospletinib -0.01

MAGOHB (UniProt Q96A72)
inactive: [1] -0.081 | [2] 0.177 | [3] -0.039 | [4] -0.132 | entinostat 0.016 | vorinostat -0.023 | citarinostat 0.043 | silmitasertib -0.006 | [5] 0.002 | [6] -0.089 | entospletinib 0.097

MAPK12 (UniProt P53778)
inactive: [1] -0.076 | [2] -0.095 | [3] -0.09 | [4] 0.014 | entinostat 0.012 | vorinostat 0.08 | citarinostat 0.046 | silmitasertib -0.006 | [6] 0.018 | entospletinib 0.02
active: [5] 0.348

IPO7 (UniProt O95373)
inactive: [1] 0.024 | [2] -0.099 | [3] -0.145 | [4] -0.069 | entinostat 0.036 | vorinostat 0.055 | citarinostat 0.056 | silmitasertib 0.015 | [5] -0.004 | [6] -0.09 | entospletinib 0.027

KLHL18 (UniProt O94889)
inactive: [1] 0.132 | [2] -0.034 | [3] -0.145 | [4] -0.123 | entinostat -0.045 | vorinostat 0.137 | citarinostat 0.123 | silmitasertib -0.029 | [5] -0.014 | [6] -0.022 | entospletinib -0.016

MARK2 (UniProt E9PC69)
inactive: [1] -0.513 | [2] -0.401 | [4] -0.213 | entinostat 0.101 | citarinostat 0.024 | [5] 0.082 | [6] -0.28 | entospletinib 0.029

KCTD2 (UniProt Q14681)
Sequence of UniProt Q14681 (Q14681 whole entry, looked up): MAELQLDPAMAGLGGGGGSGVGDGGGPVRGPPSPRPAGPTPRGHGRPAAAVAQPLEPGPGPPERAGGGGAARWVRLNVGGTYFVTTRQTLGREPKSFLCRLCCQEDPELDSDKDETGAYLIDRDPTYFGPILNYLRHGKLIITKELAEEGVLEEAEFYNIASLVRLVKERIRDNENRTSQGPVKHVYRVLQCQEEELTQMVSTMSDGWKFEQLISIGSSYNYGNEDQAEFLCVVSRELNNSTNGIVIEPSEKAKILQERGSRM
inactive: [1] -0.524 | [2] -0.195 | [3] 0.032 | [4] -0.119 | entinostat -0.35 | vorinostat -0.543 | citarinostat -0.274 | silmitasertib 0.119 | [5] -0.121 | [6] -0.204 | entospletinib 0.139

LUM (UniProt P51884)
Sequence of UniProt P51884 (P51884 whole entry, looked up): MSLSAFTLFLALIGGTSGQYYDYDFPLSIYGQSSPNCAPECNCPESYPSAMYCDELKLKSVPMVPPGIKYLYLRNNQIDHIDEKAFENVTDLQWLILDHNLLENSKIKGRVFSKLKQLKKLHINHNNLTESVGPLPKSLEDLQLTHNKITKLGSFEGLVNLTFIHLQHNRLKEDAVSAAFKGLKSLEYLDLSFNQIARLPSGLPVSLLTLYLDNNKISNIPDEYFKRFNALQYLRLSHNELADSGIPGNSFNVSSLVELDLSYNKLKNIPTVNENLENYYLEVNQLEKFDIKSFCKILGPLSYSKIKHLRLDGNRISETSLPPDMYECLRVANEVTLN
inactive: [1] -0.067 | [2] -0.108 | [4] -0.002 | entinostat -0.033 | citarinostat -0.042 | [5] 0.185 | [6] 0.47 | entospletinib 0.331

KPNA6 (UniProt O60684)
inactive: [1] 0.01 | [2] -0.007 | [3] -0.06 | [4] -0.002 | entinostat 0.051 | vorinostat 0.061 | citarinostat 0.047 | silmitasertib 0.219 | [5] 0.067 | [6] -0.159 | entospletinib -0.021

MAPKAPK2 (UniProt P49137)
inactive: [1] 0.12 | [2] 0.035 | [3] -0.14 | [4] 0.034 | entinostat 0.018 | vorinostat 0.04 | citarinostat 0.058 | silmitasertib 0.06 | [5] -0.128 | [6] -0.006 | entospletinib -0.061

ILRUN (UniProt Q9H6K1)
inactive: [1] -0.213 | [2] -0.09 | [3] -0.128 | [4] -0.025 | entinostat 0.024 | citarinostat 0.027 | silmitasertib 0.014 | [5] -0.059 | [6] -0.01 | entospletinib -0.004

MED22 (UniProt Q15528)
inactive: [1] 0.042 | [2] 0.029 | [3] 0.064 | [4] 0.023 | entinostat 0.049 | citarinostat -0.243 | silmitasertib -0.01 | [5] -0.074 | entospletinib -0.143
active: [6] 0.322

MAPK14 (UniProt Q16539)
inactive: [1] -0.019 | [2] -0.047 | [3] -0.136 | [4] -0.033 | entinostat 0.022 | vorinostat 0.027 | citarinostat 0.051 | silmitasertib 0.37 | [6] 0.058 | entospletinib -0.006

IP6K1 (UniProt Q92551)
inactive: [1] -0.039 | [2] -0.253 | [3] -0.457 | entinostat 0.089 | vorinostat 0.138 | citarinostat -0.02 | silmitasertib -0.059 | [5] -0.048 | entospletinib -0.029
active: [6] 0.858

ITGA2B (UniProt P08514)
active: vorinostat -0.495
inactive: [1] 0.085 | [2] -0.222 | [4] -0.009 | entinostat -0.009 | [5] 0.02

LPGAT1 (UniProt Q92604)
Sequence of UniProt Q92604 (Q92604 whole entry, looked up): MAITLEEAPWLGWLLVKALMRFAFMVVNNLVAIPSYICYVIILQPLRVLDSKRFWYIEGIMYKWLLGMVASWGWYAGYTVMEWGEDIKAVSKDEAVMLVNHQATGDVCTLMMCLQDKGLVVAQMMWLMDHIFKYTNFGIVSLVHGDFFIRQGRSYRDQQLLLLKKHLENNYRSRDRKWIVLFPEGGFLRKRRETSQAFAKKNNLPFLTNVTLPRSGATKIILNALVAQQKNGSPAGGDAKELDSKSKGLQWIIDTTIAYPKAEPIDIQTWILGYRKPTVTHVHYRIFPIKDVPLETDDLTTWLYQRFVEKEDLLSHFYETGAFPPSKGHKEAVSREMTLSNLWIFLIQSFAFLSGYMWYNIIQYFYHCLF
inactive: [1] 0.038 | [2] 0.048 | [3] -0.102 | [4] 0.063 | entinostat -0.047 | citarinostat 0.157 | silmitasertib -0.015 | [5] -0.015 | [6] -0.108 | entospletinib -0.069

MED12 isoform 2 (UniProt Q93074)
inactive: [1] 0.022 | [2] -0.455 | [3] -0.191 | entinostat 0.066 | vorinostat 0.22 | citarinostat 0.181 | silmitasertib 0.016 | [5] -0.005 | [6] -0.311 | entospletinib 0.177

IMMT isoform 2 (UniProt Q16891)
Sequence of UniProt Q16891 (Q16891 whole entry, looked up): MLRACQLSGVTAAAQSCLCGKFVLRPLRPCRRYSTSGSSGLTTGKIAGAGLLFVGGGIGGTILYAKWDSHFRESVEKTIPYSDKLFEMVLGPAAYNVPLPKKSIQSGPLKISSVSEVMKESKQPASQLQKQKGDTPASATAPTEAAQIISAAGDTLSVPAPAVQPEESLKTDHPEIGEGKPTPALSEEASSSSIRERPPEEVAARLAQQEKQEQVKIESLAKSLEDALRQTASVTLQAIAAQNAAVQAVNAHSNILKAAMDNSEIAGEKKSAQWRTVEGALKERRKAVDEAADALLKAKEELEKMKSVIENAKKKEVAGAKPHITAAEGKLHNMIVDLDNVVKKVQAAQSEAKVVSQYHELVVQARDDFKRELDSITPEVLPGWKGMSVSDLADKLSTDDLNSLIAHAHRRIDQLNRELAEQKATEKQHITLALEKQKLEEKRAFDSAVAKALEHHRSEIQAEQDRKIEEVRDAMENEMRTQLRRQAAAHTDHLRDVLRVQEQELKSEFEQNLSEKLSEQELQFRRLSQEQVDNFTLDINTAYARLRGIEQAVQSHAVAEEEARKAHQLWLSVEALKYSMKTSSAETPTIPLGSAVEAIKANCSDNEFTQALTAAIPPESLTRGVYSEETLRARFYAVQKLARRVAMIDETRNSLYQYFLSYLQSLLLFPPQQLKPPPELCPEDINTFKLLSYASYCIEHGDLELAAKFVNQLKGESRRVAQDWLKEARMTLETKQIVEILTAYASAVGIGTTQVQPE
inactive: [1] 0 | [2] -0.045 | [3] -0.044 | [4] -0.066 | entinostat 0.039 | vorinostat 0.159 | citarinostat 0.042 | silmitasertib -0.066 | [5] 0.064 | [6] 0.008 | entospletinib -0.053

MELK (UniProt Q14680)
Sequence of UniProt Q14680 (Q14680 whole entry, looked up): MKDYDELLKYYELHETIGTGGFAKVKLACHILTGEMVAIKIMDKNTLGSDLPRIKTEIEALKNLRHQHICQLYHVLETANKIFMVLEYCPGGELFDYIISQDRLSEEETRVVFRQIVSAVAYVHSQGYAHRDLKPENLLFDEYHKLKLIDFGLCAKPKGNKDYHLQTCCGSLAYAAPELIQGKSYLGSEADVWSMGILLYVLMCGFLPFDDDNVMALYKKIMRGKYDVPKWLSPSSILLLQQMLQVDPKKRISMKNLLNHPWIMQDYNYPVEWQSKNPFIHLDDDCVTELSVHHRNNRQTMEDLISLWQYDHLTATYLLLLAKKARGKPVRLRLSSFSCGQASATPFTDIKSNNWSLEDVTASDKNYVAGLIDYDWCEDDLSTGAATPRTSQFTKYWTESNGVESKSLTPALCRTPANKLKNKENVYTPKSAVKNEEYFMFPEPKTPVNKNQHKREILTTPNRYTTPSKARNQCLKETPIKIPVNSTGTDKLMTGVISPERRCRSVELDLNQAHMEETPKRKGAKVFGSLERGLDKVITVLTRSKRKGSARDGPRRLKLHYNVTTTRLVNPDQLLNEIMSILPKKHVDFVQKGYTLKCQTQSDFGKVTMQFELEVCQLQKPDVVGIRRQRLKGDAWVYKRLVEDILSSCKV
inactive: [1] -0.384 | [2] -0.128 | entinostat -0.052 | vorinostat 0.062 | citarinostat -0.001 | [5] -0.016 | [6] -0.366 | entospletinib 0.025

MED8 isoform 2 (UniProt Q96G25)
inactive: [1] 0.048 | [2] 0.2 | [3] 0.038 | [4] 0.303 | entinostat -0.107 | citarinostat 0.035 | silmitasertib 0.079 | [5] -0.043 | [6] -0.092 | entospletinib 0.034

INTS5 (UniProt Q6P9B9)
inactive: [1] 0.015 | [2] -0.116 | [3] -0.079 | [4] -0.175 | entinostat 0.014 | silmitasertib -0.006 | [5] -0.076

MED7 (UniProt O43513)
Sequence of UniProt O43513 (O43513 whole entry, looked up): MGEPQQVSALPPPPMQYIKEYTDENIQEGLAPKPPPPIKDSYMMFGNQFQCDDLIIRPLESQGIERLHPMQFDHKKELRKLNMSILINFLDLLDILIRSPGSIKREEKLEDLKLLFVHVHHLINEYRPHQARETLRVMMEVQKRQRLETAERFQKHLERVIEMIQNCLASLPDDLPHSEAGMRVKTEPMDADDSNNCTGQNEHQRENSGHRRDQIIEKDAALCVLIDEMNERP
inactive: [1] 0.034 | [2] 0.122 | [4] -0.041 | entinostat -0.16 | [5] -0.085

IL10RB (UniProt Q08334)
active: entinostat -0.431
inactive: [1] -0.113 | [2] -0.121 | [4] -0.031 | vorinostat 0.109 | citarinostat 0.055 | [5] 0.062 | [6] -0.026 | entospletinib 0.027

IMMP1L (UniProt Q96LU5)
inactive: [1] -0.062 | [2] -0.055 | [3] -0.103 | [4] -0.037 | entinostat 0.005 | citarinostat 0.044 | silmitasertib -0.132 | [5] -0.088 | [6] 0.017 | entospletinib -0.172

IGFBP3 isoform 2 (UniProt P17936)
Sequence of UniProt P17936 (P17936 whole entry, looked up): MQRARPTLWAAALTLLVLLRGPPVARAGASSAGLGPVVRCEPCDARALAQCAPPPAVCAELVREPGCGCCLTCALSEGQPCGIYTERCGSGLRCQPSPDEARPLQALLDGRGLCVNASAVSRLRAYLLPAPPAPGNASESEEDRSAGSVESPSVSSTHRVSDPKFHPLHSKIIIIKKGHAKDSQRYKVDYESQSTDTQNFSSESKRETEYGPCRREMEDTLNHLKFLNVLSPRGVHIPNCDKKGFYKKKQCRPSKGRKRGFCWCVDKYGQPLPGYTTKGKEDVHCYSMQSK
inactive: [1] 0.042 | [2] -0.142 | [4] -0.043 | entinostat -0.02 | vorinostat 0.167 | [5] -0.047

LYN isoform 2 (UniProt P07948)
inactive: [1] 0.162 | [2] 0.014 | [4] -0.073 | entinostat -0.155 | [5] 0.082

MAGED1 isoform 2 (UniProt Q9Y5V3)
inactive: [1] 0.098 | [2] -0.029 | [4] -0.258 | entinostat 0 | [5] 0.262

ITM2C (UniProt Q9NQX7)
Sequence of UniProt Q9NQX7 (Q9NQX7 whole entry, looked up): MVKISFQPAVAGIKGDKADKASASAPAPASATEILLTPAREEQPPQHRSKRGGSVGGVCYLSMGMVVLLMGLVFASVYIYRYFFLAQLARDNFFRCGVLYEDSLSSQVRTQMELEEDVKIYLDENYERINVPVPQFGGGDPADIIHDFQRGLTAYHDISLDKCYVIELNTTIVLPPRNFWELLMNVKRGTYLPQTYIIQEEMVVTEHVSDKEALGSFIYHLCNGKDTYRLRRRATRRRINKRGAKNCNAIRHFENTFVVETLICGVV
inactive: [1] -0.309 | [2] -0.009 | [4] -0.133 | entinostat 0.164 | vorinostat -0.032 | [5] 0.029

MED25 isoform 3 (UniProt Q71SY5)
Sequence of UniProt Q71SY5 (Q71SY5 whole entry, looked up): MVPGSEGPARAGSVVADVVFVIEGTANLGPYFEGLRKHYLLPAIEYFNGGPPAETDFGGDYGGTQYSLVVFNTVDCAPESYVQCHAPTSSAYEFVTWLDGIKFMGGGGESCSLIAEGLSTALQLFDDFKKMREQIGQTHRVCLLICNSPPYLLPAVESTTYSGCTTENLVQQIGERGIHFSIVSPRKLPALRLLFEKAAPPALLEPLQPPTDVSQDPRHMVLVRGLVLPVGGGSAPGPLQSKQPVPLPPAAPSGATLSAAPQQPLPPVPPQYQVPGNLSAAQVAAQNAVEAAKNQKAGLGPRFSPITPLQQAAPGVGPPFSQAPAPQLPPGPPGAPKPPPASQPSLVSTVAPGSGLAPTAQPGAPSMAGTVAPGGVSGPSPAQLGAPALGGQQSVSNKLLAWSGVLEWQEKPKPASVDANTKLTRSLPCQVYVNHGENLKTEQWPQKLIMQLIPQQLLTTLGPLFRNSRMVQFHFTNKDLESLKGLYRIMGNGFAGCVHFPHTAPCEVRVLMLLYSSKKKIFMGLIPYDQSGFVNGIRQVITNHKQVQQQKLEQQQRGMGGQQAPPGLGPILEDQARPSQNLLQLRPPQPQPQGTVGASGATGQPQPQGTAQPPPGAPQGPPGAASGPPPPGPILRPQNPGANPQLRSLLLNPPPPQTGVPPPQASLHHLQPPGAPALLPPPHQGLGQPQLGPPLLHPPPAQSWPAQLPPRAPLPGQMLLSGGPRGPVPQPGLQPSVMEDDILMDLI
active: [3] -0.591
inactive: [1] -0.016 | [2] -0.021 | [4] 0.064 | entinostat 0.065 | vorinostat -0.349 | citarinostat 0.052 | silmitasertib 0.174 | [6] -0.148 | entospletinib -0.01

LIMD1 (UniProt Q9UGP4)
inactive: [1] 0.009 | [2] 0.005 | [3] 0.004 | [4] -0.029 | entinostat -0.038 | vorinostat 0.025 | citarinostat 0.052 | silmitasertib 0.03 | [5] -0.06 | [6] 0.01 | entospletinib -0.025
